# High-throughput results: PubChem, National Center for Advancing Translational Sciences (NCATS)
# p53 reactivation: mutant p53 re-activation in reporter cells | H1299 p53-A138V BP100-luciferase reporter, luminescence, 24 h | Potency, µM (doses to about 92.2 µM), without a hit: at the highest dose activity change, positive = activation, most hits filed as activators | 0.063% of 320,000 active | AID 504706; also: potency is read from the fitted curve at half-maximal effect; % of control where 0% means no effect; nearly all actives have a fitted effect of over 45% in size
#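 p53-null H1299 cells stably carrying temperature-sensitive p53-A138V and a BP100-luciferase reporter were pinned with compounds (4-point, 1:5 series) and held 24 hrs at 37 deg C. Luminescence was read 10 min after detection reagent.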
# B2AR arrestin: recruits beta-arrestin to the human beta2-adrenergic receptor; 0.02% of 330,000 active; P07550; Potency, µM (highest dose often 46.1 µM), for inactives: at the top dose activation, usual class: activators; beta-arrestin recruitment to beta2AR, cell-based reporter;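 also: potency is read from the fitted curve at half-maximal effect; 0% = DMSO controls and full agonism = EC100 isoproterenol or metaproterenol; nearly all actives have a fitted effect of over 65% in size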
# Mito fusion act: inhibitors of mitochondrial division or activators of mitochondrial fusion; 0.23% of 320,000 active; AID 485298; Potency, µM (series often up to 46.1 µM), inactives show at the top dose growth rescue (activation), actives largely listed as activators; S. cerevisiae fusion-defective mutant growth rescue, CellTiterGlo 48 h; also: potency is read from the fitted curve at half-maximal effect; % of control where 0% means no effect; nearly all actives have a fitted effect of over 45% in size
#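 Compounds are tested for their ability to restore growth of mitochondrial fusion-defective yeast strains at non-permissive 37C in YPEG medium over 48 hours. Viability is quantified by luciferase luminescence.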
# uPA generation: cell surface uPA generation inhibition | cell surface uPA generation assay, qHTS | 0.31% of 330,000 active | AID 540303 | Potency, µM (top dose mostly 38.3 µM), inactives show top-dose activity change, negative = inhibition, actives largely listed as inhibitors; active = well fitted inhibition curve with a large enough effect; inconclusive = small, poorly fitted or top-dose-only effect; inactive = no such curve, though single readings can be large or run the other way; tested in mouse RAW 264.7 cells; also: potency is read from the fitted curve at half-maximal effect; % is scaled to controls: 0 for no effect and ±100 for the full control effect; nearly all actives have a fitted effect of over 55% in size
# Giardia killer: kills Giardia lamblia | Giardia lamblia trophozoite viability | activity change, % at 7.66 µM, hits read low | 0.15% of 340,000 active; in the data active = activity change below about -80%; inconclusive = between about -30% and that limit;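 also: parasites exposed to compound for two days anaerobically before the ATP read; % is scaled to controls: 0 for no effect and ±100 for the full control effect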
#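 Compounds were tested on trophozoites seeded at 100 cells/well and held 48 hrs at 37 deg C anaerobically. An ATP-based luminescent kit measured the remaining live cells.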
# ClpP mod: qHTS Assay for Activators of ClpP; purified B. subtilis ClpP, FRET peptide cleavage, 20 min; Potency, µM (top dose mostly 57.5 µM), for the others: at the highest dose activity change, negative = active; 1.9% of 340,000 active; active = well fitted falling curve with a large enough effect; inconclusive = small, poorly fitted or top-dose-only effect; inactive = no such curve, though single readings can be large or run the other way; also: potency is read from the fitted curve at half-maximal effect; the source files actives as falling curves though it sought activators and does not explain the sign; nearly all actives have a fitted effect of over 65% in size
# Target sequence (P80244 whole entry, looked up): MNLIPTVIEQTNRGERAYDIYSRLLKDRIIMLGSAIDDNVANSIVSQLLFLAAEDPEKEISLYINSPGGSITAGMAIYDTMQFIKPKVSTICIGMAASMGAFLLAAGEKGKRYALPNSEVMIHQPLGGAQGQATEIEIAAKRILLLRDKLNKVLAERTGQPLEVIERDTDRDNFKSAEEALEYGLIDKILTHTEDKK
#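 Purified B. subtilis ClpP, 10 microg/mL final in Tris/HCl pH8 with KCl, BSA, glycerol and Tween-20, cleaved an Abz/nitrotyrosine-quenched decapeptide. Fluorescence (ex 320, em 430) was read at 0 and 20 min at room temperature. Delta was normalized to 5.8 microM ADEP and DMSO/no-enzyme controls.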
# Starred values were filed as active, the others as inactive; ? = inconclusive; . = not tested or not shown. Compounds with a hit are over-represented: about 2.1% of the library has one in this group of screens. Unless noted, calls follow the shape of the dose curve; as a rule, active = well fitted curve in the direction sought with a large enough effect; inconclusive = small, poorly fitted or top-dose-only effect, or another doubt; inactive = no such curve, though single readings can be large; an effect the other way counts as inactive or inconclusive.
SMILES,p53 reactivation,B2AR arrestin,Mito fusion act,uPA generation,Giardia killer,ClpP mod
CCNC(=O)CN1C(=O)NC2(CCOc3ccccc32)C1=O (configuration not stated),8%,-1%,-4%,5%,14,.
Brc1ccc(-c2cn3c(n2)CCc2ccc4cccnc4c2-3)cc1,-2%,0%,4%,2%,4,28µM*
S=C(Nc1ccccc1)Nc1nc2ccccc2n1CCOc1ccc(Br)cc1,22µM*,?,-12%,4%,31,-1%
CC(C)=CCC/C(C)=C/CNC(=O)C[C@H]1C[C@H](C(=O)N2CCOCC2)[C@@]2(C)c3[nH]c4cc(CCC(=O)N(C)C)ccc4c3CCN2C1=O,-4%,0%,.,10µM*,-1,-1%
COc1ccc(-c2sc3ccc(N4CCOCC4)cc3c2C#CC2(O)CCCCC2)cc1,-1%,0%,.,-50%,-12,25µM*
COC(=O)CC(=O)CSc1nc2cc(C(=O)NCC(C)C)ccc2c(=O)n1CCc1ccccc1,.,.,.,.,.,-10%
C[C@H](Cc1ccc(O)c(O)c1)[C@@H](C)Cc1ccc(O)c(O)c1,.,.,13µM*,.,.,?
CCOC(=O)CCc1c(C)n(CC)c2cc(-c3ccccc3OC)nn2c1=O,-3%,0%,-1%,1%,-8,11µM*
Cc1ccc2c(c1)[C@H]1[C@H](CO2)[C@H](c2ccccc2)[C@]2(C)C(=O)Nc3cc(F)ccc3C(=O)N12,-4%,?,.,7.1µM*,-6,-6%
CCc1ccc(NC(=O)Cn2ccn(-c3ccc(C)c(C)c3)c(=O)c2=O)cc1,.,.,.,.,.,4%
CCOc1cc2sc(N3CCC(C(=O)Nc4ccccc4Cl)CC3)nc2cc1Br,.,.,.,.,.,1%
COc1ccc(C2NC(c3ccc4c(c3)OCO4)=CC(c3ccccc3O)N2)cc1OC (configuration not stated),.,.,.,.,-15,-8%
CCCc1cc(C(=O)O)c2ccccc2n1,-1%,-1%,-3%,.,-3,-2%
N#Cc1nc(-c2ccc(COc3ccccc3)o2)oc1N1CCN(c2ccccc2)CC1,.,.,.,.,.,16µM*
Cc1cc(C)n2nc(-c3ccc(Cl)cc3)cc2n1,?,-1%,-4%,-7%,-18,4%
CCCCNC(=O)c1ccc2c(c1)NC(=O)C(CS(=O)(=O)Cc1cccc(C)c1)N2 (configuration not stated),.,.,.,.,.,32µM*
CCNC(=O)c1c(NC(=O)c2nc(SC)ncc2Cl)sc2c1CCCC2,.,.,.,.,.,0%
CCOc1ccc(S(=O)(=O)N2CCOCC2)cc1NC(=O)CSCc1ccc(C)cc1,-3%,-4%,6%,2.5µM*,-6,-1%
CNC(=O)c1cc2cc(OC)ccc2oc1=O,1%,0%,0%,.,-9,28µM*
CCOc1cc(CNC(=O)c2ccc(Cn3c(=O)c4cccn4c4cccnc43)cc2)ccc1OC,.,.,.,.,.,-25%
CCOCCCn1c(=N)c(C(N)=S)cc2c(=O)n3cccc(C)c3nc21,1%,0%,6%,-6%,0,28µM*
CN(CC(=O)Nc1ccccc1Cl)C(=O)CSC(=S)N1CCCC1,6%,0%,-1%,-3%,-7,-1%
CCCC(c1nnnn1CCc1ccccc1)N1CCC(C(N)=O)CC1 (configuration not stated),-1%,0%,-1%,5%,1,-2%
O=C(NC1CCCCC1)c1ccc2c(c1)N(Cc1ccccc1Cl)C(=O)c1ccccc1S2,.,.,.,.,.,-3%
COc1cccc(N2CCN(C(=O)c3ccc(CS(=O)Cc4ccccc4Cl)o3)CC2)c1 (configuration not stated),1%,0%,-3%,-6%,20,-2%
Cc1ccc(OCC(=O)N(Cc2ccccc2)C2CCS(=O)(=O)C2)c([N+](=O)[O-])n1 (configuration not stated),-8%,0%,-4%,-3%,1,-2%
CCOC(=O)c1ccc(S(=O)(=O)NNC(=O)c2ccc3c(c2)nc(C)n3CC)cc1,-1%,0%,9%,13%,0,0%
COC(=O)c1ccc(Sc2ccc(C)cc2)c(N)c1,?,0%,15%,.,-1,28µM*
CCc1nnc(NC(=O)C2CCCN(c3nc(C)cc(C)n3)C2)s1 (configuration not stated),1%,0%,-4%,.,0,-8%
